Results filed as inconclusive are left out. A number with no mark means an inactive call. The source made the active and inactive calls. The call rests on the fitted dose curve; in most records, active means well fitted inhibition curve with a large enough effect; inconclusive means small, poorly fitted or top-dose-only effect; inactive means flat fitted curve, though single readings scatter.

For this test, the system named is Trypanosoma cruzi 6-phosphofructokinase. In words: Confirmatory Assay to Find Inhibitors of T. brucei phosphofructokinase: Counter Screen against T cruzi PFK. Particulars: ADP-Glo luminescence, 45 min; series mostly up to 57.5 µM; activity, negative = inhibition: at the top concentration. From the text:
Various species of the protozoan family Trypanosomatidae are responsible for a range of serious human diseases in tropical and subtropical areas of the world. […] Many of the disorders caused by trypanosomatids are fatal if left untreated, but most currently used drugs are inefficient and toxic. […] Oxidative metabolism involving the mitochondrial tricarboxylic acid cycle and oxidative phosphorylation are repressed in these parasites, and recent RNA interference (RNAi) experiments have shown that even partial depletion of certain individual glycolytic enzymes can lead to the death of cultured parasites. One such glycolytic enzyme, phosphofructokinase (PFK), catalyzes the formation of fructose-1,6-bisphosphate (F1,6BP) and ADP from fructose-6-phosphate (F6P) and ATP, and in many metabolic circumstances makes an important contribution to the control of flux through the glycolytic pathway. As a specific glycolytic target, PFK is particularly attractive as it catalyzes the first irreversible step in glycolysis, and structural and kinetic studies have shown very substantial and essential differences from corresponding host enzymes, allowing for the discovery of parasite-selective inhibitors. Confirmed qHTS active compounds were tested against T cruzi PFK. A luminescent biochemical assay was performed that used luciferase-based nucleotide detection (ADP-Glo, Promega) to examine the effect of identified actives against another trypanosomal isoform of PFK, namely Trypansoma cruzi, for target specificity. The assay is identical in concept to the T. brucei PFK qHTS assay, but instead uses the T. cruzi isoform of PFK (expressed and purified by U. of Edinburgh). NIH Molecular Libraries Probe Production Network [MLPCN] NIH Chemical Genomics Center [NCGC] Grant: 1 R03 MH092153-01 PI Name: Malcolm Walkinshaw, University of Edinburgh
Substrate buffer was dispensed into white, solid 1536-well plates at 3 uL/well in 0.1M triethanolamine (TEA) buffer, pH 8.0, containing final concentrations of 5 mM MgCl2, 0.01% Tween20, 0.6mM fructose-6-phosphate (F6P) and 0.1mM ATP. Then, 23nl of compounds or DMSO were delivered to each well using a pin tool. One uL of T. cruzi PFK (0.1M TEA, 0.01% Tween20, 0.1% bovine serum albumin (BSA) and […] PFK, final concentrations) was then dispensed, and plates were incubated at room temperature for 45 min. The luminescent detection reagent, ADP-Glo (Promega), was then added in two steps: the first reagent, ADP-Glo (which converts remaining uncatalyzed ATP), was added at 2.5uL/well and incubated for ten minutes at room temperature, and the second component, Kinase Detection reagent (which converts ADP to ATP as a substrate for luciferase-based luminescence), was added immediately after at 5uL/well, followed by one final ten minute room temperature incubation. The plates were measured on a ViewLux plate reader for luminescent signal using a clear filter with a one second exposure. The %Activity was determined from the corrected luminescence values. 1x (1.25nM) and 0x PFK enzyme controls (untreated) were included to normalize %Activity of identified inhibitors; 0x enzyme values corresponded to 100%Activity (full inhibition), while 1x PFK enzyme values were used to normalize 0% Activity (no inhibition).
A general note: A counterscreen serves to expose hits that act by an unwanted route or on another target.
As for `O=C(Cc1ccc(Cl)c(Cl)c1)Nc1ccc(S(=O)(=O)Nc2ccccc2)cc1`, the Potency was 16300 nM (active). Still for that read-out and setting: with `Cc1cc(NS(=O)(=O)c2ccc(NC(=O)Cc3cccc(Cl)c3)cc2)no1` the figure was 2590 nM (active). Take `CCOC(=O)c1cccc(NS(=O)(=O)c2ccc(NC(=O)Cc3ccc(Cl)c(Cl)c3)cc2)c1`: the “activity, negative = inhibition” value was -18%. `O=C(Cc1ccc(Cl)c(Cl)c1)Nc1ccc(S(=O)(=O)Nc2ccon2)cc1`: the Potency was 130 nM (active). In the case of `Cc1cc(NC(=O)c2csc(NC(=O)Cc3ccc(Cl)c(Cl)c3)n2)no1`, the “activity, negative = inhibition” value is -18.8%. As to `O=C(Cc1ccc(Cl)c(Cl)c1)Nc1ccc(S(=O)(=O)Nc2cccc(O)c2)cc1`, the Potency was 1630 nM (active).

As for `Cc1cc(NS(=O)(=O)c2ccc(NC(=O)Cc3ccc(Cl)c(C(F)(F)F)c3)cc2)no1`, the Potency is 919 nM (active).

As for `Cc1cc(N[S+](=O)([O-])c2ccc(NC(=O)Cc3ccc(Cl)nc3)cc2)no1`, the Potency was 20600 nM (active).

For `O=C(Cc1ccc(Cl)c(Cl)c1)Nc1ccc(S(=O)(=O)Nc2cccc(C(=O)O)c2)cc1`, the Potency is 580 nM (active). On the same count and under the same terms, with `Cc1cc(NS(=O)(=O)c2cccc(NC(=O)Cc3ccc(Cl)c(Cl)c3)c2)no1` the figure was 16300 nM (active).

Take `Cc1cc(NS(=O)(=O)c2ccc(NC(=O)Cc3ccc(Cl)c(F)c3)cc2)no1`: the Potency was 651 nM (active).

`Cc1cc(NS(=O)(=O)c2ccc(NC(=O)CCc3ccc(Cl)c(Cl)c3)cc2)no1`: the Potency was 6510 nM (active). The same measure, in the same setting: with `O=C(Cc1ccc(Cl)c(Cl)c1)Nc1ccc(S(=O)(=O)Nc2cncnc2)cc1` the figure was 730 nM (active); with `Cc1cc(NS(=O)(=O)Cc2ccc(NC(=O)Cc3ccc(Cl)c(Cl)c3)cc2)no1`, 3260 nM (active). Take `Cc1cc(NS(=O)(=O)c2ccc(NS(=O)(=O)Cc3ccc(Cl)c(Cl)c3)cc2)no1`: the “activity, negative = inhibition” value is -20.8%. On to `Cc1cc(N[S+](=O)([O-])c2ccc3cc(NC(=O)Cc4ccc(Cl)c(Cl)c4)ccc3c2)no1`, for which the Potency was 4610 nM (active). Regarding `Cc1cc(NS(=O)(=O)CCNC(=O)Cc2ccc(Cl)c(Cl)c2)no1`, the Potency was 16300 nM (active). The same measure, in the same setting: with `Cc1cc(NS(=O)(=O)c2ccc(NC(=O)Cc3ccc(C)c(C)c3)cc2)no1` the figure was 6510 nM (active); with `Cc1cc(NS(=O)(=O)c2ccc(N(C)C(=O)Cc3ccc(Cl)c(Cl)c3)cc2)no1`, 1300 nM (active). For the compound `O=C(Cc1ccc(Cl)c(Cl)c1)Nc1ccc(S(=O)(=O)Nc2ccc(C(=O)O)cc2)cc1`, the Potency is 291 nM (active). Same read-out and setting: with `Cc1cc(NS(=O)(=O)c2ccc(NC(=O)Cc3ccc(C)c(F)c3)cc2)no1` the figure was 4610 nM (active); with `O=C(Cc1ccc(Cl)c(Cl)c1)Nc1ccc(S(=O)(=O)O)cc1`, 461 nM (active). Same read-out and setting: with `O=C(Cc1ccc(Cl)c(Cl)c1)Nc1ccc(S(=O)(=O)Nc2ccn[nH]2)cc1` the figure was 730 nM (active); with `Cc1cc(NS(=O)(=O)c2ccc(NCCc3ccc(Cl)c(Cl)c3)cc2)no1`, 16300 nM (active). Regarding `Cc1cc(NC(=O)c2ccc(NC(=O)Cc3ccc(Cl)c(Cl)c3)cc2)no1`, the “activity, negative = inhibition” value was -18.9%. For the compound `Cc1cc(NS(=O)(=O)c2ccc(C(=O)NCc3ccc(Cl)c(Cl)c3)cc2)no1`, the Potency was 2910 nM (active).

With `Cc1cc(NS(=O)(=O)c2ccc(NC(=O)Cc3ccc(Cl)c(Cl)c3)cc2)no1`, the Potency was 231 nM (active). Same read-out and setting: with `Cc1cc(NS(=O)(=O)c2ccc(NC(=O)Cc3ccc(Cl)c(Cl)c3)cc2)on1` the figure was 231 nM (active). With `COc1ccc(CC(=O)Nc2ccc(S(=O)(=O)Nc3cc(C)on3)cc2)cc1OC`, the “activity, negative = inhibition” value is -4.76%.

For the compound `Cc1cc(NS(=O)(=O)c2ccc(NC(=O)Cc3ccc(Cl)cc3)cc2)no1`, the Potency was 1460 nM (active). Same read-out and setting: then `Cc1cc(NS(=O)(=O)c2ccc(NC(=O)Cc3ccc(Cl)cc3Cl)cc2)no1`, with 14600 nM (active); and `Cc1cc(N(C)S(=O)(=O)c2ccc(NC(=O)Cc3ccc(Cl)c(Cl)c3)cc2)no1`, with 2060 nM (active).

For `Cc1cc(NS(=O)(=O)c2ccc(NC(=O)Cc3ccc4ccccc4c3)cc2)no1`, the Potency was 1830 nM (active). Still for that read-out and setting: then `CN(C)c1cccc(NS(=O)(=O)c2ccc(NC(=O)Cc3ccc(Cl)c(Cl)c3)cc2)c1`, with 11600 nM (active); and `Cc1cc(NS(=O)(=O)c2ccc(NC(=O)Cc3ccc(Cl)c(Cl)c3)cc2)n(C)n1`, with 1160 nM (active).

(Values after PubChem BioAssay AID588324 (National Center for Advancing Translational Sciences (NCATS), 2011).)
